Activity calls are given as the source filed them.
Assays:
[1] = anti-His antibody binders, primary screen, artefact control for SMM control protein annotation, biochemical, small-molecule microarray, 635 nm fluorescence (AID 1128); settings: anti-His Alexa647 antibody binding, higher = more signal;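 further: score merges feature fluorescence with signal-to-noise for each printed compound spot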
[2] = tested on: Human papillomavirus type 1a E7 protein (residues 1-88); experiment: HPV1a E7 small-molecule binders, primary screen, biochemical, small-molecule microarray, residues 1-88, 635 nm (AID 1129); settings: small-molecule microarray binding, fluorescence 635 nm; higher = more signal
[3] = target: Focal adhesion kinase 1 (Homo sapiens) (UniProt Q05397); experiment: small-molecule microarray binders of FAK, primary screen, biochemical, 635/667 nm fluorescence, BSA, DTT (AID 1130); settings: PTK2 binding, 635 nm fluorescence, higher = more signal;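 further: composite of spot emission at 667 nm and signal to noise over triplicate slides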
[4] = tested on: Fibrinogen (Alexa647-labelled); experiment: fibrinogen binders on compound microarrays, profiling panel, artefact control for SMM control-protein annotation, biochemical, small-molecule microarray, 635/667 nm fluorescence (AID 1131); settings: fibrinogen-A647 binding fluorescence, higher = more signal;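 further: z-score merges 667 nm fluorescence with per-spot signal-to-noise over triplicate slides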
[5] = target: Follistatin (Homo sapiens) (UniProt P19883); experiment: follistatin binders on small-molecule microarrays, primary screen, biochemical, small-molecule microarray, 635/667 nm fluorescence (AID 1132); settings: FST binding, 635 nm fluorescence, higher = more signal
[6] = target: Fibroblast growth factor 2 (Homo sapiens) (UniProt P09038); experiment: FGF2 binders on small-molecule microarrays, primary screen, biochemical, small-molecule microarray, 635/667 nm fluorescence (AID 1133); settings: small-molecule microarray binding, FGF2, fluorescence 635/667; higher = more signal
[7] = mitochondrial membrane potential change in A549 cells, profiling panel, cell-based, JC-1 fluorescence, basal, 24 h, 100 nL (AID 1138); settings: higher = more signal;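 further: A549 lung adenocarcinoma cells under basal conditions with no added stimulus; test concentration not given here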
Lefty1 = Lefty1 binders on small-molecule microarrays, primary screen, biochemical, small-molecule microarray, 635/667 nm fluorescence (AID 1139); settings: small-molecule microarray binding, fluorescence 635/667; higher = more signal
[8] = tested on: wheat germ agglutinin (Triticum aestivum), Alexa647-labelled; experiment: wheat germ agglutinin binders on compound microarrays, profiling panel, artefact control for SMM control-protein annotation, biochemical, small-molecule microarray, 635/667 nm fluorescence (AID 1140); settings: WGA-A647 binding, 635 nm fluorescence, higher = more signal;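 further: score merges 667 nm feature emission with signal to noise over triplicate slides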
[9] = target: Luciferin 4-monooxygenase (Photinus pyralis) (UniProt P08659); experiment: firefly luciferase enzyme inhibitors, primary screen, biochemical, luminescence, purified enzyme, 2006 set (AID 1141); settings: SteadyGlo luminescence, 30 min, higher = more signal, called active from +8 up or from −8 down;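 further: cell-free assay with purified firefly luciferase at 100 ng per well in PBS; test concentration not given here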
Sequence of Luciferin 4-monooxygenase (Photinus pyralis) (P08659 whole entry, looked up): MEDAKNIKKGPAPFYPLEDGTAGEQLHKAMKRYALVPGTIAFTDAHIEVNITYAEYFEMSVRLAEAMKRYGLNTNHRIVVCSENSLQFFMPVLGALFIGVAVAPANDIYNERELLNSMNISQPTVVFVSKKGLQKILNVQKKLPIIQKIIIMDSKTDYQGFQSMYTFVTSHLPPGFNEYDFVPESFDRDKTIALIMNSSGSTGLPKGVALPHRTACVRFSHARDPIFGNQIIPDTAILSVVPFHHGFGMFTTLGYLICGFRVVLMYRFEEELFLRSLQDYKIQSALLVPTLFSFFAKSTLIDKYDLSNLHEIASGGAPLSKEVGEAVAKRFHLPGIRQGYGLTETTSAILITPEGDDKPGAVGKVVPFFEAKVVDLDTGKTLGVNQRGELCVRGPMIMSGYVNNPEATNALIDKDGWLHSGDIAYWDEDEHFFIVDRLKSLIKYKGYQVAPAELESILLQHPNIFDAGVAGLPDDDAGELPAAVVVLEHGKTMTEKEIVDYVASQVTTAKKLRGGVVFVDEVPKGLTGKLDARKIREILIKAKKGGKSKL

Sequence of Follistatin (Homo sapiens) (P19883 whole entry, looked up): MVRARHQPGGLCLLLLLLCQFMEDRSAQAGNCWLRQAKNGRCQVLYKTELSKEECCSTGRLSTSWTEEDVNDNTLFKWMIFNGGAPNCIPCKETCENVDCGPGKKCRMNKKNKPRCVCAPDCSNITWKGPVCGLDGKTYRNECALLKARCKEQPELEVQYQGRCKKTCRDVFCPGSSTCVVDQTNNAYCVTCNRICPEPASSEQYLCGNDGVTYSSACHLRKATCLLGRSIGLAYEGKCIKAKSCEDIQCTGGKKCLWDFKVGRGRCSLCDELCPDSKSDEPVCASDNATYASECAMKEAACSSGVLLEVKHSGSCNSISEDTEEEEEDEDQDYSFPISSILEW
Sequence of Fibroblast growth factor 2 (Homo sapiens) (P09038 whole entry, looked up): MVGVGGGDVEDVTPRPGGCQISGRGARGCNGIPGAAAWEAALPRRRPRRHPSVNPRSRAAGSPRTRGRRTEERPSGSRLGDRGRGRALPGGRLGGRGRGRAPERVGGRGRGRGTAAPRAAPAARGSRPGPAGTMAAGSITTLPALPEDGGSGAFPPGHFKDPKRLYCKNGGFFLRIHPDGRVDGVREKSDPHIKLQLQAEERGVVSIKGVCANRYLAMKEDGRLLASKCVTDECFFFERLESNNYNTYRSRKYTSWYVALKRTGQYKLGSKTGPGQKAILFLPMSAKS
Sequence of Focal adhesion kinase 1 (Homo sapiens) (Q05397 whole entry, looked up): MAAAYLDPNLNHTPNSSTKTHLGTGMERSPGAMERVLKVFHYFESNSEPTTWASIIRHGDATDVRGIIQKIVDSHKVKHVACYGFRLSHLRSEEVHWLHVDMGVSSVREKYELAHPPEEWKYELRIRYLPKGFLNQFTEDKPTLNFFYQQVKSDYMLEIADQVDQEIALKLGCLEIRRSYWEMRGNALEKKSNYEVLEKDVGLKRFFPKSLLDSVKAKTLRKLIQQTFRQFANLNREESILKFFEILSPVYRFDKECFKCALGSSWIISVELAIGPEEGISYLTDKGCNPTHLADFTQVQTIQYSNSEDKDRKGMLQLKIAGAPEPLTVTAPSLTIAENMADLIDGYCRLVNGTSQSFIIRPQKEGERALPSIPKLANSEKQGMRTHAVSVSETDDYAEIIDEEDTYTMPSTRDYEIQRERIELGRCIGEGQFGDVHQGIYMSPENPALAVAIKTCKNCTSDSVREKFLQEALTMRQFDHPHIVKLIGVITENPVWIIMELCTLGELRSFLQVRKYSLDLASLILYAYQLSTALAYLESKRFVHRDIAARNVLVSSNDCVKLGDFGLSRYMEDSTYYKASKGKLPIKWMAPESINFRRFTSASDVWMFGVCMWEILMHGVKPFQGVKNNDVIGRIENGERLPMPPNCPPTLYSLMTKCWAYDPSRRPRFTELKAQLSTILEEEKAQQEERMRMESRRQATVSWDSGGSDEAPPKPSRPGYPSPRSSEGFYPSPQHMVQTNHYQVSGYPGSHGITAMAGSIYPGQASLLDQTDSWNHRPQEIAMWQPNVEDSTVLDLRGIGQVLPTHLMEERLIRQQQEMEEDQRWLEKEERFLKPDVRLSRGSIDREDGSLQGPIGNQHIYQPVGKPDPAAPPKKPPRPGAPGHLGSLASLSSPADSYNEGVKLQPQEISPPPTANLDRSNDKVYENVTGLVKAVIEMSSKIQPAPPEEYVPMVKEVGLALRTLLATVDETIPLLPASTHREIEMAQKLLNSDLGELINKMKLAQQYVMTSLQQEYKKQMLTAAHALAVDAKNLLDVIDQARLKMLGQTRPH

SMILES	composite z-score [1]	composite z-score [2]	composite z-score [3]	composite z-score [4]	composite z-score [5]	composite z-score [6]	z-score [7]	composite z-score (Lefty1)	composite z-score [8]	z-score [9]
COCCOC(=O)N1C(=O)[C@@]2(c3cc(C#CCCO)ccc31)[C@H](c1ccccc1OCCO)N1[C@H](c3ccccc3)[C@H](c3ccccc3)OC(=O)[C@H]1[C@@H]2C(=O)N1CCCCCCC1	1.35	1.17	0.624	0.857	1.39	1.58	-0.383	1.65	1.14	-0.0558 (inactive)
C=CCC(OC(C)=O)[C@@H]1[C@@H](N(Cc2ccc(-c3cccc(C(F)(F)F)c3)o2)C(=O)c2cccc3ccccc23)c2cc(OCCCO)ccc2N1C(=O)Cc1ccc(OC)cc1 (stereo not given in full)	-0.0466	-1.02	-0.104	-0.765	0.998	-0.0117	-0.465	0.229	0.0854	0.638 (inactive)
COCC(=C=CC[C@H](O)c1cccc(OCCO)c1)C[C@H](O)COCc1ccccc1	1.09	1.11	1.24	-0.749	1.21	1.23	-0.177	0.88	-0.41	-0.496 (inactive)
COC(=O)[C@@]1(Cc2ccc(F)cc2)[C@H]2c3cc(C(=O)N(C)C)n(Cc4c(CO)[nH]cc(C)c4=O)c3C[C@H]2CN1C(=O)c1ccccc1	0.394	0.453	0.0551	-0.466	-0.198	-0.197	0.932	-0.0191	0.406	0.593 (inactive)
CN(C)CCCNC(=O)[C@@H]1c2ccccc2C(=O)N(C2CCCCC2)[C@H]1c1ccc(CO)cc1	2.58	1.24	-0.0457	0.508	1.35	1.3	0.494	1.04	0.277	0.876 (inactive)
COc1ccc([Si](C)(C)[C@@H]2[C@@H](CCn3cc([C@H](O)c4ccccc4)nn3)O[C@]3(C(=O)N(Cc4cccc(N5C(=O)c6cccc7cccc5c67)c4)c4ccccc43)[C@H]2C)cc1	0.195	-0.34	-0.426	-0.759	-0.0585	-0.758	0.794	0.199	-0.228	0.148 (inactive)
Cc1ccc([C@H]2C(C(=O)O)=C[C@@H](C(C)(C)C)N2S(=O)(=O)c2ccc(C)cc2)cc1	1.28	1.24	0.664	0.999	0.802	0.557	-0.918	0.367	1.3	1.48 (inactive)
CCOC(=O)C[C@H]1[C@H](OC(=O)c2cc3ccccc3oc2=O)[C@@H](NC(=O)c2ccc3ccccc3c2)c2cc(OCCCO)ccc2N1C(=O)Cc1ccc(OC)cc1	-0.017	0.743	0.307	0.932	0.911	0.518	-0.167	0.631	0.664	0.842 (inactive)
Cc1ccc(F)cc1S(=O)(=O)N[C@@H]1CCN(Cc2cccc3[nH]ccc23)C1	0.134	0.179	-0.271	-0.383	1.26	0.932	0.443	0.69	-0.227	-0.0287 (inactive)
[N-]=[N+]=Nc1ccccc1C[C@]1(C(=O)O)N=C(c2ccc(OCCCO)cc2)O[C@H]1c1ccccc1N=[N+]=[N-]	1.45	1.21	0.507	0.986	0.945	0.0923	0.64	-0.676	1.25	-5.36 (inactive)
CN1C(=O)[C@@]2(Cc3ccccc3)N=C(c3ccc(OCCCO)cc3)O[C@H]2c2ccccc21	1.32	1.22	0.241	0.619	1.48	1.25	0.558	0.941	0.3	-6.41 (inactive)
COc1cc2c(cc1OC)CN(C(=O)[C@@H]1[C@H]3C(=O)O[C@H](c4ccccc4)[C@H](c4ccccc4)N3[C@H](c3ccc(O)cc3)[C@@]13C(=O)Nc1ccc(C#CCCO)cc13)CC2	0.388	0.989	0.584	0.876	1.11	1.24	-1.2	0.945	0.7	0.372 (inactive)
O=C1O[C@H](c2ccccc2)[C@H](c2ccccc2)N2[C@H]1[C@@H](C(=O)N1CCCCCCC1)[C@]1(C(=O)Nc3ccc(C#CC4(O)CCCCCC4)cc31)[C@H]2c1ccccc1OCCO	2.25	1.35	3.94	0.713	1.62	0.121	0.589	1.92	1.71	1.03 (inactive)
O=C1C[C@@](C(=O)NCC(F)(F)F)(c2ccc([N+](=O)[O-])cc2)[C@@H](c2ccc(CO)cc2)N1CC12CC3CC(CC(C3)C1)C2	0.544	1.2	0.0423	0.348	1.5	1.78	-0.598	0.634	0.732	0.28 (inactive)
COC(=O)C(CC#Cc1ccc2c(c1)[C@]1(C(=O)N2)[C@H](C(=O)Nc2nc3ccccc3s2)[C@H]2C(=O)O[C@H](c3ccccc3)[C@H](c3ccccc3)N2[C@@H]1c1ccc(OCCO)cc1)C(=O)OC	1.94	1.1	0.539	0.978	1.45	1.39	-1.94	1.27	1.07	-4.66 (inactive)
CC(C)CCC[C@@H](C)[C@H]1CC[C@@]2(C)C3=C(CC[C@]12C)[C@@]1(C)CC[C@H](OC(=O)c2ccccc2)C(C)(C)C1CC3 (stereo not given in full)	0.226	0.29	-0.0586	0.816	0.438	0.288	0.442	0.591	0.134	-0.0355 (inactive)

From PubChem BioAssay
